Measured values: paper PMC11006913
Where a chain is given by its changes, count along the chain named.

Key:
Assay in all cases: PBM; 200 nM protein, PBS
Conditions in all cases: dsDNA, one strand shown
HOXB4 [1] = target: HOXB4 (Homo sapiens, UniProt P17483 148-234)
SHOX [2] = target: SHOX (Homo sapiens, UniProt O15266 103-189)
HOXB4 [3] = target: HOXB4 (Homo sapiens, UniProt P17483 148-234, V174I)
HOXD13 [4] = target: HOXD13 (Homo sapiens, UniProt P35453 263-343, T313R)
SHOX [5] = target: SHOX (Homo sapiens, UniProt O15266 103-189, R173C)
HOXD13 [6] = target: HOXD13 (Homo sapiens, UniProt P35453 263-343)
HOXD13 [7] = target: HOXD13 (Homo sapiens, UniProt P35453 263-343, T313A)
CRX [8] = target: CRX (Homo sapiens, UniProt O43186 26-111)
PAX4 [9] = target: T1, PAX4 (Homo sapiens, UniProt O43316 9-242, R200K)
T1 sequence: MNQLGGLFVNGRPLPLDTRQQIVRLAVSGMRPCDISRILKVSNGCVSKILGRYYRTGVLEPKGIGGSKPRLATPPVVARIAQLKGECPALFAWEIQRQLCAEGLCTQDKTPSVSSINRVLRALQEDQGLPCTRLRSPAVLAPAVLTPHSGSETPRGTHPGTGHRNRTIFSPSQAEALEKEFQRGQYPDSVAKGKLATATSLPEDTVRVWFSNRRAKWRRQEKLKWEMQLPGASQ

PAX4 [10] = target: T2, PAX4 (Homo sapiens, UniProt O43316 9-242)
T2 sequence: T1 sequence with K192R

NKX2-6 = target: T3, NKX2-6 (Homo sapiens, UniProt A6NCS4 118-204, R150C)
T3 sequence: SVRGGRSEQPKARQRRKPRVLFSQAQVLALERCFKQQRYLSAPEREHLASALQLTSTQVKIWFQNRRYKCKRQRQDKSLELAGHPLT

CRX [11] = target: CRX (Homo sapiens, UniProt O43186 26-111, E42D)
PAX4 [12] = target: T4, PAX4 (Homo sapiens, UniProt O43316 9-242, R200Q)
T4 sequence: T1 sequence with K192Q

PAX4 [13] = target: T5, PAX4 (Homo sapiens, UniProt O43316 9-242, F177V)
T5 sequence: T1 sequence with F169V, K192R

PAX4 [14] = target: T6, PAX4 (Homo sapiens, UniProt O43316 9-242, F177Y)
T6 sequence: T1 sequence with F169Y, K192R

PAX4 [15] = target: T7, PAX4 (Homo sapiens, UniProt O43316 9-242, R227W)
T7 sequence: T1 sequence with K192R, R219W

CRX [16] = target: CRX (Homo sapiens, UniProt O43186 26-111, R41L)
HESX1 [17] = target: HESX1 (Homo sapiens, UniProt Q9UBX0 95-180, R165K)
HESX1 [18] = target: HESX1 (Homo sapiens, UniProt Q9UBX0 95-180)
HESX1 [19] = target: HESX1 (Homo sapiens, UniProt Q9UBX0 95-180, P111T)
VENTX [20] = target: T8, VENTX (Homo sapiens, UniProt O95231 78-163, R121Q)
T8 sequence: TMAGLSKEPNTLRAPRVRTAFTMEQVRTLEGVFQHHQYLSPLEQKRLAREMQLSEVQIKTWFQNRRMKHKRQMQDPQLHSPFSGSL

VENTX [21] = target: T9, VENTX (Homo sapiens, UniProt O95231 78-163)
T9 sequence: T8 sequence with Q44R

VENTX [22] = target: T10, VENTX (Homo sapiens, UniProt O95231 78-163, Y115F)
T10 sequence: T8 sequence with Y38F, Q44R

HOXA2 [23] = target: HOXA2 (Homo sapiens, UniProt O43364 129-215, R185T)
HOXA2 [24] = target: HOXA2 (Homo sapiens, UniProt O43364 129-215, R185K)
HOXA2 [25] = target: HOXA2 (Homo sapiens, UniProt O43364 129-215, Y150S)
HOXA2 [26] = target: HOXA2 (Homo sapiens, UniProt O43364 129-215)
Chain of HOXA2 (Homo sapiens, UniProt O43364 129-215) (O43364 129-215): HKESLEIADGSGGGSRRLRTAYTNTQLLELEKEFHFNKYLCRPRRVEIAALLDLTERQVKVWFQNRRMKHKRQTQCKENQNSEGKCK

Chain of SHOX (Homo sapiens, UniProt O15266 103-189, R173C) (O15266 103-189 R173C): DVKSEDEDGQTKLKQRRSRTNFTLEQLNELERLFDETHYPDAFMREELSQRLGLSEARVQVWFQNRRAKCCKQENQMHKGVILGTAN
Chain of HOXB4 (Homo sapiens, UniProt P17483 148-234) (P17483 148-234): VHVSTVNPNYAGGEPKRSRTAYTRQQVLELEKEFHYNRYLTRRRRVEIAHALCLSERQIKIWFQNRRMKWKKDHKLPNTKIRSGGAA
Chain of SHOX (Homo sapiens, UniProt O15266 103-189) (O15266 103-189): as the sequence (O15266 103-189 R173C) above, with C71R counted along it
Chain of HOXB4 (Homo sapiens, UniProt P17483 148-234, V174I) (P17483 148-234 V174I): as the sequence (P17483 148-234) above, with V27I counted along it
Chain of HOXD13 (Homo sapiens, UniProt P35453 263-343, T313R) (P35453 263-343 T313R): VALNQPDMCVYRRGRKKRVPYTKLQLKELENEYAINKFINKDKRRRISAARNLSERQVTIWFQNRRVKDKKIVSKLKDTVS
Chain of HESX1 (Homo sapiens, UniProt Q9UBX0 95-180, R165K) (Q9UBX0 95-180 R165K): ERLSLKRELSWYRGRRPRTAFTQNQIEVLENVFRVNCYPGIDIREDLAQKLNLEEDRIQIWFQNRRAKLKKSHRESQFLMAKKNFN
Chain of HOXD13 (Homo sapiens, UniProt P35453 263-343, T313A) (P35453 263-343 T313A): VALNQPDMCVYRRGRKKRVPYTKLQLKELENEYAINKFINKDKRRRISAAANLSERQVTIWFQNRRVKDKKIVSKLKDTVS
Chain of HESX1 (Homo sapiens, UniProt Q9UBX0 95-180, P111T) (Q9UBX0 95-180 P111T): as the sequence (Q9UBX0 95-180 R165K) above, with P17T, K71R counted along it
Chain of HOXA2 (Homo sapiens, UniProt O43364 129-215, Y150S) (O43364 129-215 Y150S): as the sequence (O43364 129-215) above, with Y22S counted along it
Chain of CRX (Homo sapiens, UniProt O43186 26-111, R41L) (O43186 26-111 R41L): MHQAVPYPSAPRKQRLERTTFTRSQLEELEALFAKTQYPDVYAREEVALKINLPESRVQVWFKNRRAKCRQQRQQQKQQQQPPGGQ
Chain of HOXA2 (Homo sapiens, UniProt O43364 129-215, R185K) (O43364 129-215 R185K): as the sequence (O43364 129-215) above, with R57K counted along it
Chain of HOXD13 (Homo sapiens, UniProt P35453 263-343) (P35453 263-343): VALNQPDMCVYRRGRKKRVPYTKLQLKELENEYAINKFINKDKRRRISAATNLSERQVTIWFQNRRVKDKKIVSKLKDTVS
Chain of HOXA2 (Homo sapiens, UniProt O43364 129-215, R185T) (O43364 129-215 R185T): as the sequence (O43364 129-215) above, with R57T counted along it
Chain of CRX (Homo sapiens, UniProt O43186 26-111) (O43186 26-111): as the sequence (O43186 26-111 R41L) above, with L16R counted along it
Chain of CRX (Homo sapiens, UniProt O43186 26-111, E42D) (O43186 26-111 E42D): as the sequence (O43186 26-111 R41L) above, with L16R, E17D counted along it
Chain of HESX1 (Homo sapiens, UniProt Q9UBX0 95-180) (Q9UBX0 95-180): as the sequence (Q9UBX0 95-180 R165K) above, with K71R counted along it

With CCGCAAGG the binding signal (HOXB4 [1]) was 7.78 upbm affinity estimate (log intensity, higher = more binding, comparable within an allelic series), the binding signal (SHOX [2]) was 7.17 upbm affinity estimate (log intensity, higher = more binding, comparable within an allelic series) and the binding signal (HOXB4 [3]) was 7.66 upbm affinity estimate (log intensity, higher = more binding, comparable within an allelic series). For the same sequence, the binding signal (HOXD13 [4]) was 9.53 upbm affinity estimate (log intensity, higher = more binding, comparable within an allelic series), the binding signal (SHOX [5]) was 7.2 upbm affinity estimate (log intensity, higher = more binding, comparable within an allelic series) and the binding signal (HOXD13 [6]) was 9.5 upbm affinity estimate (log intensity, higher = more binding, comparable within an allelic series). The binding signal (HOXD13 [7]) was 9.67 upbm affinity estimate (log intensity, higher = more binding, comparable within an allelic series).

GACGCCGC was tested, and the binding signal (HOXB4 [1]) was 7.74 upbm affinity estimate (log intensity, higher = more binding, comparable within an allelic series), the binding signal (CRX [8]) was 8.08 upbm affinity estimate (log intensity, higher = more binding, comparable within an allelic series) and the binding signal (PAX4 [9]) was 9.17 upbm affinity estimate (log intensity, higher = more binding, comparable within an allelic series). For the same sequence, the binding signal (PAX4 [10]) was 9.29 upbm affinity estimate (log intensity, higher = more binding, comparable within an allelic series), the binding signal (HOXB4 [3]) was 7.51 upbm affinity estimate (log intensity, higher = more binding, comparable within an allelic series) and the binding signal (NKX2-6) was 9.27 upbm affinity estimate (log intensity, higher = more binding, comparable within an allelic series). The binding signal (CRX [11]) was 8.14 upbm affinity estimate (log intensity, higher = more binding, comparable within an allelic series), the binding signal (PAX4 [12]) was 9.2 upbm affinity estimate (log intensity, higher = more binding, comparable within an allelic series) and the binding signal (PAX4 [13]) was 9.15 upbm affinity estimate (log intensity, higher = more binding, comparable within an allelic series). The binding signal (PAX4 [14]) was 9.2 upbm affinity estimate (log intensity, higher = more binding, comparable within an allelic series), the binding signal (PAX4 [15]) was 9.18 upbm affinity estimate (log intensity, higher = more binding, comparable within an allelic series) and the binding signal (CRX [16]) was 8.18 upbm affinity estimate (log intensity, higher = more binding, comparable within an allelic series).

For CGGCGAGC, the binding signal (HOXB4 [1]) was 7.79 upbm affinity estimate (log intensity, higher = more binding, comparable within an allelic series), the binding signal (SHOX [2]) was 7.05 upbm affinity estimate (log intensity, higher = more binding, comparable within an allelic series) and the binding signal (HOXB4 [3]) was 7.74 upbm affinity estimate (log intensity, higher = more binding, comparable within an allelic series). For the same sequence, the binding signal (SHOX [5]) was 7.11 upbm affinity estimate (log intensity, higher = more binding, comparable within an allelic series).

For GTCATAAC, the binding signal (HESX1 [17]) was 7.26 upbm affinity estimate (log intensity, higher = more binding, comparable within an allelic series), the binding signal (HESX1 [18]) was 7.28 upbm affinity estimate (log intensity, higher = more binding, comparable within an allelic series) and the binding signal (HESX1 [19]) was 7.2 upbm affinity estimate (log intensity, higher = more binding, comparable within an allelic series).

CAGGGGGC was tested, and the binding signal (HOXB4 [1]) was 7.45 upbm affinity estimate (log intensity, higher = more binding, comparable within an allelic series), the binding signal (SHOX [2]) was 7.1 upbm affinity estimate (log intensity, higher = more binding, comparable within an allelic series) and the binding signal (VENTX [20]) was 7.88 upbm affinity estimate (log intensity, higher = more binding, comparable within an allelic series). The binding signal (VENTX [21]) was 8.14 upbm affinity estimate (log intensity, higher = more binding, comparable within an allelic series), the binding signal (VENTX [22]) was 7.91 upbm affinity estimate (log intensity, higher = more binding, comparable within an allelic series) and the binding signal (HOXA2 [23]) was 7.09 upbm affinity estimate (log intensity, higher = more binding, comparable within an allelic series). For the same sequence, the binding signal (HOXB4 [3]) was 7.54 upbm affinity estimate (log intensity, higher = more binding, comparable within an allelic series), the binding signal (SHOX [5]) was 7.01 upbm affinity estimate (log intensity, higher = more binding, comparable within an allelic series) and the binding signal (HOXA2 [24]) was 10.1 upbm affinity estimate (log intensity, higher = more binding, comparable within an allelic series). For the same sequence, the binding signal (HOXA2 [25]) was 10.3 upbm affinity estimate (log intensity, higher = more binding, comparable within an allelic series) and the binding signal (HOXA2 [26]) was 7.35 upbm affinity estimate (log intensity, higher = more binding, comparable within an allelic series).
